Reference: the antibiotic and cytotoxicity screens of Wong et al. (2023)
The campaign covered roughly 39,000 compounds. About 3,300 (8.5%) were called active. The full list was thinned out, with actives kept by preference.

Test system: HepG2
Experiment: cytotoxicity call (relative viability < 0.9)
Settings: 10 µM

SMILES	cytotoxicity call
C[C@H](CO)N1C[C@H](C)[C@H](CN(C)Cc2ccc(Cl)c(Cl)c2)Oc2ccc(NC(=O)NC3CCCCC3)cc2C1=O	inactive
COc1ccc(S(=O)(=O)N(C)C[C@@H]2OCCCC[C@@H](C)Oc3ccc(NC(=O)Nc4ccc(C(F)(F)F)cc4)cc3C(=O)N([C@H](C)CO)C[C@@H]2C)cc1	inactive
C[C@@H]1CCCCO[C@@H](CN(C)C(=O)C2CCCCC2)[C@H](C)CN([C@@H](C)CO)C(=O)c2cc(NS(=O)(=O)c3ccc(Cl)cc3)ccc2O1	inactive
NNC(=O)CCCCCCC(=O)NO	inactive
C[C@H]1CN([C@@H](C)CO)C(=O)Cc2cc(NC(=O)Nc3cccc4ccccc34)ccc2O[C@@H]1CN(C)Cc1ccc(Cl)c(Cl)c1	inactive
C[C@@H]1CN([C@@H](C)CO)C(=O)c2cc(NC(=O)Nc3ccc(C(F)(F)F)cc3)ccc2O[C@@H]1CN(C)Cc1ccc(Cl)c(Cl)c1	active
C[C@@H]1CN([C@H](C)CO)C(=O)c2cc(NS(=O)(=O)c3ccc(F)cc3)ccc2O[C@@H]1CN(C)Cc1ccncc1	inactive
C[C@H]1CN([C@@H](C)CO)C(=O)Cc2cc(NC(=O)Nc3ccc(C(F)(F)F)cc3)ccc2O[C@H]1CN(C)C(=O)NC1CCCCC1	inactive
CN1CCN(C(=O)C[C@@H]2CC[C@@H]3[C@H](COC[C@@H](O)CN3S(=O)(=O)c3cccc(Cl)c3)O2)CC1	inactive
O=C(Nn1cnnc1)c1ccccc1	inactive
C[C@H]1CN([C@@H](C)CO)C(=O)Cc2cc(NS(=O)(=O)c3ccc(Cl)cc3)ccc2O[C@@H]1CN(C)Cc1ccc(Cl)c(Cl)c1	inactive
CC1(C)CC(NC(=O)c2ccc(Cl)c(S(=O)(=O)N(Cc3ccccc3)c3ccccc3)c2)CC(C)(C)N1	active
COc1ccc(S(=O)(=O)N(C)C[C@H]2Oc3c(NS(=O)(=O)c4ccc(C)cc4)cccc3C(=O)N([C@@H](C)CO)C[C@@H]2C)cc1	inactive
C[C@H]1CCCCO[C@@H](CN(C)S(=O)(=O)c2cccs2)[C@@H](C)CN([C@@H](C)CO)C(=O)c2cc(NS(=O)(=O)c3ccc(Cl)cc3)ccc2O1	inactive
C[C@H](CO)N1C[C@H](C)[C@H](CN(C)S(=O)(=O)c2ccc(F)cc2)OCCCC[C@H](C)Oc2ccc(NS(=O)(=O)c3ccc(Cl)cc3)cc2C1=O	inactive
C[C@@H]1CCCCO[C@@H](CN(C)S(=O)(=O)c2ccc(F)cc2)[C@H](C)CN([C@@H](C)CO)C(=O)c2cc(NS(=O)(=O)c3ccc(Cl)cc3)ccc2O1	inactive
COc1ccc(CCNC(=O)[C@@]2(Sc3ccc(C)cc3)CC(=O)N(Cc3ccccc3C(F)(F)F)[C@@H]2c2ccc(CO)cc2I)cc1	inactive
CC(C)(Sc1cc(C(C)(C)C)c(O)c(C(C)(C)C)c1)Sc1cc(C(C)(C)C)c(OC(=O)CCC(=O)O)c(C(C)(C)C)c1	inactive
C[C@H](CO)N1C[C@H](C)[C@H](CN(C)C(=O)C2CCC2)Oc2cc(C#Cc3ccncc3)ccc2S1(=O)=O	active
C[C@@H]1CCCCO[C@@H](CN(C)C(=O)Nc2ccccc2)[C@@H](C)CN([C@H](C)CO)C(=O)c2cc(NS(=O)(=O)c3ccc(Cl)cc3)ccc2O1	inactive
COc1ccc(S(=O)(=O)N2C[C@@H](O)COC[C@@H]3O[C@@H](CC(=O)N[C@@H]4CCN(Cc5ccccc5)C4)CC[C@H]32)cc1	inactive
Nc1ncnc2c1CCC2	inactive

SMILES	cytotoxicity call
COc1cccc(S(=O)(=O)Nc2ccc3c(c2)[C@@H]2C[C@@H](CC(=O)NCCc4ccccc4)O[C@@H](CO)[C@@H]2O3)c1	inactive
C[C@@H]1CCCCO[C@@H](CN(C)Cc2ccc(Cl)c(Cl)c2)[C@H](C)CN([C@H](C)CO)C(=O)c2cc(NC(=O)Nc3cccc4ccccc34)ccc2O1	inactive
C[C@H]1CN([C@@H](C)CO)C(=O)c2cccc(NC(=O)CCCCCC(=O)Nc3ccccc3N)c2O[C@@H]1CN(C)C(=O)Nc1ccc(F)cc1	inactive
O=C(C[C@H]1C[C@H]2c3cc(NC(=O)Cc4ccncc4)ccc3O[C@H]2[C@H](CO)O1)NCc1cccc(F)c1	inactive
CNC[C@@H]1Oc2ccc(NS(=O)(=O)c3cn(C)cn3)cc2CC(=O)N([C@H](C)CO)C[C@@H]1C	inactive
COC(=O)C(Cc1ccccc1)NC(=O)C(N)CC(=O)O (stereo not given)	inactive
COc1cccc(S(=O)(=O)Nc2ccc3c(c2)[C@@H]2C[C@@H](CC(=O)NCC(F)(F)F)O[C@@H](CO)[C@@H]2O3)c1	inactive
Cc1noc(C)c1S(=O)(=O)Nc1ccc2c(c1)CC(=O)N([C@H](C)CO)C[C@H](C)[C@H](CN(C)S(C)(=O)=O)O2	inactive
O=S(=O)(O)O/N=C(\Cc1ccc(O)cc1)S[C@H]1O[C@H](CO)[C@@H](O)[C@H](O)[C@H]1O	inactive
CN1CCN(C(=O)C[C@@H]2C=C[C@H](NC(=O)Nc3ccccc3F)[C@H](CO)O2)CC1	inactive
C[C@@H]1CN([C@@H](C)CO)C(=O)c2cc(NC(=O)Cc3cn(C)c4ccccc34)ccc2O[C@H]1CN(C)S(=O)(=O)c1cn(C)cn1	inactive
COc1cc(N2CCC(O)CC2)ccc1Nc1cc(Nc2ccccc2S(=O)(=O)C(C)C)c2cc[nH]c2n1	inactive
CCNC(=O)CCC(N)C(=O)[O-].[K+] (stereo not given)	inactive
O=C(Nc1cc(Cl)ccc1Cl)c1cc(Br)ccc1NS(=O)(=O)c1ccc(Cl)c([N+](=O)[O-])c1	active
O=C(CCCCCCC(=O)Nc1ccc([C@H]2C[C@H](c3ccccc3)O[C@H](c3cccc(Oc4ccccc4)c3)O2)cc1)NO	inactive
C[C@@H]1CCCCO[C@@H](CN(C)C(=O)c2ccccc2)[C@H](C)CN([C@@H](C)CO)C(=O)c2cc(NC(=O)Nc3ccc(F)cc3)ccc2O1	inactive
C[C@@H]1CCCCO[C@@H](CN(C)CC2CC2)[C@H](C)CN([C@@H](C)CO)C(=O)c2cc(NC(=O)NC3CCCCC3)ccc2O1	inactive
C[C@H](CO)N1C[C@H](C)[C@H](CN(C)Cc2ccc(C(=O)O)cc2)Oc2ccc(NS(C)(=O)=O)cc2C1=O	inactive
C[C@@H]1CN([C@@H](C)CO)C(=O)c2cc(NS(C)(=O)=O)ccc2O[C@H]1CN(C)C(=O)Nc1ccc2c(c1)OCO2	inactive
CCOC(=O)Nc1nc2ccccc2[nH]1	inactive
C=C(NC(=O)C(=C)NC(=O)c1csc(C2=NC3c4csc(n4)C4NC(=O)c5csc(n5)C(C(C)(O)C(C)O)NC(=O)C5CSC(=N5)C(=CC)NC(=O)C(C(C)O)NC(=O)c5csc(n5)C3(CC2)NC(=O)C(C)NC(=O)C(=C)NC(=O)C(C)NC(=O)C(C(C)CC)NC2C=Cc3c(C(C)O)cc(nc3C2O)C(=O)OC4C)n1)C(N)=O (stereo not given)	active
CC(=O)OC[C@H]1O[C@H](C/C=N/O[C@H](C)c2cn([C@@H]3COC[C@H]3O)nn2)C=C[C@@H]1OC(C)=O	inactive

SMILES	cytotoxicity call
N=C1SCCN1CC(=O)O	inactive
C=CC[C@H](Nc1ccccc1C)c1ccc(Cl)cc1	inactive
Cc1ccc(S(=O)(=O)Nc2ccc3c(c2)C(=O)N([C@H](C)CO)C[C@@H](C)[C@H](CN(C)C(=O)Nc2cccc4ccccc24)OCCCC[C@@H](C)O3)cc1	active
CN(CCOc1ccc(CC2SC(=O)NC2=O)cc1)c1ccccn1.O=C(O)C=CC(=O)O (stereo not given)	active
COc1cc2c(c3ccccc13)OC(C)(C)C=C2	inactive
COc1cc(C(=O)NCCCN2CCCN(CCCNC(=O)c3cc(OC)c(OC)c(OC)c3)CC2)cc(OC)c1OC	inactive
C[C@H]1CCCCO[C@@H](CN(C)CC2CCCCC2)[C@@H](C)CN([C@@H](C)CO)C(=O)c2cc(NC(=O)Nc3ccc(F)cc3)ccc2O1	active
O=C1O[C@@H](c2ccccc2)[C@@H](c2ccccc2)N2[C@@H](c3ccc(OCCO)cc3)[C@]3(C(=O)Nc4ccc(C#CC5=CCCCC5)cc43)[C@@H](C(=O)N3CCN(c4ncccn4)CC3)[C@H]12	inactive
O=C(C[C@@H]1C[C@H]2c3cc(NS(=O)(=O)c4ccc(F)cc4)ccc3O[C@H]2[C@H](CO)O1)NCCc1ccccc1	inactive
C[C@H](CO)N1C[C@H](C)[C@H](CN(C)C(=O)Nc2ccc3c(c2)OCO3)Oc2c(NC(=O)c3ccncc3)cccc2C1=O	inactive
CC(=O)O[C@H]1CCS(=O)(=O)C1	inactive
C[C@@H]1CN([C@@H](C)CO)C(=O)c2cc(NC(=O)Nc3ccccc3)ccc2O[C@@H](C)CCCCO[C@H]1CN(C)Cc1ccc2c(c1)OCO2	inactive
CC(C)CNC(=O)C(=O)NC(C)C	inactive
O=c1ccn([C@@H]2O[C@H](CO)[C@@H](O)[C@H]2O)c(=O)[nH]1	inactive
CCOC(=O)c1cnn2c(=O)cc(C)[nH]c12	inactive
C[C@@H]1CN([C@H](C)CO)C(=O)Cc2cc(NS(=O)(=O)c3ccccc3)ccc2O[C@H]1CN(C)Cc1ccc(C(=O)O)cc1	inactive
COc1ccc(NC(=O)Nc2ccc3c(c2)C(=O)N([C@H](C)CO)C[C@@H](C)[C@H](CN(C)S(=O)(=O)c2ccc(OC)cc2)OCCCC[C@@H](C)O3)cc1	active
C[C@H](NC(=O)N(C)C[C@@H]1OCc2ccccc2-c2ccccc2C(=O)N([C@H](C)CO)C[C@@H]1C)c1ccccc1	inactive
CCCC(=O)Nc1ccc2c(c1)C(=O)N(C)C[C@@H](OC)[C@H](C)CN(S(=O)(=O)c1cn(C)cn1)[C@H](C)CO2	inactive
Cc1ccc(S(=O)(=O)Nc2ccc3c(c2)C(=O)N([C@@H](C)CO)C[C@H](C)[C@H](CN(C)C(=O)C2CCCCC2)OCCCC[C@@H](C)O3)cc1	inactive
C[C@@H]1CN([C@@H](C)CO)C(=O)Cc2cc(NC(=O)Nc3ccc(C(F)(F)F)cc3)ccc2O[C@H]1CN(C)Cc1ccc2c(c1)OCO2	active
